SMILES strings stand for the structures. In all, about 68,000 compounds went through this assay and about 2,700 (4%) showed an effect of 50% or more. The full list was thinned out, with strong results kept by preference.

The assay deals with Plasmodium berghei. As to the kind of experiment: Screen against P. berghei liver stage (PbLuc), transformed with Luciferase, at 2uM. The assay is classed as functional, HepG2. The note with it: tested at 2 uM.
Take `Cc1ncc(CN(C)C(=O)Nc2cccc(N3CCOC3=O)c2)s1`: the INHIBITION was found to be -127.85%.

As for `O=C(c1nc(Cc2c[nH]c3ccccc23)no1)N1CCOCC1`, the INHIBITION worked out at -33.88%.

Consider `Cn1cccc1C(=O)N1CCc2c(CNS(C)(=O)=O)cncc2C1`, for which the INHIBITION was 6.66%.

Take `CN(C)c1ccc(CNCc2cnc(N3CCOCC3)nc2)cn1`: the INHIBITION came out at -160.54%.

For the compound `NC(=O)C(NC1CCN(Cc2ccc(F)cc2)CC1)c1ccccc1` (stereo not drawn), the INHIBITION is on record as -15.03%.

For `CC(C)(C(=O)N1CCC(C(N)=O)C1)c1ccccc1F` (stereo not drawn), the INHIBITION worked out at 60.9%.

Regarding `COc1ccc(N2CCC(N3CCOC(C(F)(F)F)C3)CC2)cc1` (stereo not drawn), the INHIBITION worked out at 10.95%.

In the case of `c1ccc2oc(CN3CCCC3c3noc(C4CC4)n3)nc2c1` (stereo not drawn), the INHIBITION was found to be 63.68%.

Turning to `CCS(=O)(=O)N1CCN(C)c2ncccc2C1`, the INHIBITION is given as 4.07%.

Regarding `O=C(c1cccnc1)N1CCCC1c1cc[nH]n1` (stereo not drawn), the INHIBITION is 40.31%.

Turning to `CCn1cc(-c2cc(-c3ccn(C)c3)nc(N)c2C#N)cc1C#N`, the INHIBITION was found to be 17.19%.

Regarding `CCN1CCc2c(cccc2NC(=O)N(C)C2CCSC2)C1` (stereo not drawn), the INHIBITION was found to be 51.9%.

As to `CN(C)CCNc1cc(-c2ncccc2Cl)c2cc[nH]c2n1`, the INHIBITION was 10.22%.

Turning to `Cc1cc2c(N3CCCC(OCc4cccnc4)C3)ncnc2s1` (stereo not drawn), the INHIBITION amounted to 3.62%.

For `O=C(NC1CC1)c1nc(Cn2c(C(F)F)nc3ccccc32)no1`, the INHIBITION is 29.87%.

Turning to `CCN(C)c1cc(CNC(=O)CNC(=O)CC2CCCCC2)ccn1`, the INHIBITION is recorded as -15.05%.

For the compound `CCS(=O)(=O)CCN(CC1CCCO1)C1CCCC1` (stereo not drawn), the INHIBITION is -19.27%.

With `NC(=O)CC1CCN(C(=O)c2csc(-c3ccccc3F)n2)CC1`, the INHIBITION came to 51.96%.

On to `CC(=O)N(Cc1ncc(C)o1)C1CCN(Cc2cc(C)on2)C1` (stereo not drawn), for which the INHIBITION is 1.04%.

For `O=C(NCC1CCCOC1)c1ccc(-c2cccs2)[nH]c1=O` (stereo not drawn), the INHIBITION is on record as 38.67%.

As for `Cn1cc(C(=O)N2C[C@H]3CC(Oc4ccccc4)C[C@H]3C2)cn1` (stereo partly drawn), the INHIBITION is reported as -36.58%.

Consider `CCc1nc(C2CCCN2CCCS(N)(=O)=O)no1` (stereo not drawn), for which the INHIBITION was found to be 22.29%.

Consider `O=C(CC1CCC1)N1CCCC(CO)(CC2CC2)C1` (stereo not drawn), for which the INHIBITION is recorded as -12.89%.

On to `CC(C)c1cc(CN(C)C(=O)CN2CCCCC2=O)no1`, for which the INHIBITION was determined as -11.61%.

For `O=c1ccc2c(n1CC1CC1)CCC(NCc1cccs1)C2` (stereo not drawn), the INHIBITION was -26.76%.

In the case of `CCN(CCS(=O)(=O)CC)CC1CCCO1` (stereo not drawn), the INHIBITION turned out to be 1.03%.

For `CC(NCc1ccncc1)c1cc2c(cc1Br)OCCO2` (stereo not drawn), the INHIBITION was 42.7%.

Take `CC(NC(=O)N1CCC2(C1)OCCO2)c1cccc(Cl)c1` (stereo not drawn): the INHIBITION is 22.12%.

As for `CC(C)N(C)C(=O)C1CCC(=O)N(CCc2cccc(F)c2)C1` (stereo not drawn), the INHIBITION was found to be 68.39%.

In the case of `O=C(Nc1cccc(OC(F)F)c1)C1CN(S(=O)(=O)C2CC2)C1`, the INHIBITION is on record as 21%.

On to `COc1ccc(C(=O)N2CCCCC2c2ccccn2)c(OC)n1` (stereo not drawn), for which the INHIBITION is given as 21.05%.

For `CS(=O)(=O)NC1CCN(Cc2ccc(OCc3ccccn3)cc2)CC1`, the INHIBITION is listed as -15.64%.

In the case of `Cc1oc(-c2ccsc2)nc1CN1CC[C@@H]2CCCC[C@H]2C1`, the INHIBITION turned out to be 54.49%.

Take `Cc1ccc(Nc2nccc(C3CCN(CC(N)=O)C3)n2)nc1` (stereo not drawn): the INHIBITION is 85.75%.

Take `CCN1CCc2c(cccc2NC(=O)CN(C)C2CCSC2)C1` (stereo not drawn): the INHIBITION came out at 49.21%.

As to `Cn1cnc(S(=O)(=O)N2CC3(CCN(CC4CC4)C3)C2)c1`, the INHIBITION was 35.84%.

As for `COC1CCN(CCNC(=O)NC(C)c2ccc(F)c(F)c2)CC1` (stereo not drawn), the INHIBITION was 54.29%.

As to `CCN(CC)CCNC(=O)C(C)OCC(F)(F)F` (stereo not drawn), the INHIBITION is listed as -55.73%.

For `O[C@@H]1CC(CNCC2CCCC2)(COc2cccnc2)C[C@@H]1O` (stereo partly drawn), the INHIBITION stood at 42.64%.

Regarding `CCC(CN1CCOCC1)n1cncc1-c1ccc2c(c1)CCN2CC` (stereo not drawn), the INHIBITION worked out at 8.33%.

Consider `O=C(c1ccc(=O)[nH]n1)N1CCc2ccccc21`, for which the INHIBITION is listed as 54.52%.

With `O=C(NCCOC1CCCC1)c1ccc(-c2ccco2)[nH]c1=O`, the INHIBITION is given as -40.62%.

Consider `CCN(CC(=O)N(C)C)C(=O)c1ccc(-c2nc(C)cs2)cc1`, for which the INHIBITION is 53.81%.

Regarding `CCn1c(NCc2cccnc2)nc2c(C)nn(C)c2c1=O`, the INHIBITION was 24.79%.

Take `CN(C)C[C@]12COC[C@H]1CN(C(=O)Cc1ccc3c(c1)OCO3)C2`: the INHIBITION was determined as -2.21%.

Take `CCCN(CCO)C(=O)C1CCC(=O)N(Cc2ccc(Cl)cc2)C1` (stereo not drawn): the INHIBITION stood at -49.57%.

On to `Cn1cc(CC2CC(=O)N(Cc3ccc(Cl)cc3)C2=O)cn1` (stereo not drawn), for which the INHIBITION is 29.4%.

For `Cc1cccc(N2CC3(COCCN(c4ccncn4)C3)OCC2=O)c1` (stereo not drawn), the INHIBITION is on record as 7.33%.

Turning to `CCN1CC(C(=O)N(C)Cc2ccon2)CC1=O` (stereo not drawn), the INHIBITION was -26.32%.

As to `COc1cc(N2C[C@@H]3COC[C@]3(COCc3cccc(C)n3)C2)ncn1`, the INHIBITION amounted to 0.14%.

For `CCc1nc(-c2noc3ccc(C(=O)N(C)CCOC)cc23)co1`, the INHIBITION is listed as 63.23%.

As for `CN(Cc1ncc[nH]1)CC(c1cccs1)N1CCOCC1` (stereo not drawn), the INHIBITION was found to be 62.46%.

For `Cc1ncc(CNCC2CCC(C(N)=O)CC2)n1-c1ccccc1` (stereo not drawn), the INHIBITION is reported as 72.05%.

Take `O=C(NCCCn1nc2ccccn2c1=O)Nc1ccc(F)cc1F`: the INHIBITION is 4.96%.

As for `CCCN(CC(=O)NC)C(=O)c1ccc(-c2nc(C)cs2)cc1`, the INHIBITION is listed as 46.98%.

For `CS(=O)(=O)N1CCCC12CCCN(S(=O)(=O)c1cccc(F)c1)C2` (stereo not drawn), the INHIBITION came to 32.41%.

In the case of `CCCC(=O)N1CCC2(CC1)OCCO2`, the INHIBITION was determined as 38.51%.

With `CCOC(=O)c1ccccc1NC(=O)CN(C)Cc1ccccc1Cl`, the INHIBITION is 16.25%.

`O=C(Nc1ccncc1)C1=NN(c2ccccc2)C(=O)CN1`: the INHIBITION is reported as 17.59%.

For `Cc1ccc(Nc2nccc(C3CCCN(CC(=O)N(C)C)C3)n2)nc1` (stereo not drawn), the INHIBITION is reported as -28.81%.

As to `COCC1CN(Cc2cccnc2)Cc2nnn(CC3CC3)c21` (stereo not drawn), the INHIBITION is -94.44%.

`Cc1ccnc(N2Cc3cnn(Cc4ccc(F)cc4)c3C2)n1`: the INHIBITION was found to be -38.09%.

Take `O=C(NCCOc1ccc(Cl)cn1)Nc1ccccn1`: the INHIBITION was -65.52%.

Consider `CCN(CC)CC1CN(Cc2ccc(C)s2)Cc2nccn2C1` (stereo not drawn), for which the INHIBITION turned out to be -0.18%.

In the case of `Cc1ccc(CCNC(=O)Cn2nc(C)n(Cc3ccccc3)c2=O)s1`, the INHIBITION is reported as -8.8%.

On to `CC[S+](CC)[c-]1c(=O)[nH]c(=O)n(CCc2ccc(F)cc2)c1=O`, for which the INHIBITION was 9.31%.

Take `CCCn1cc(CNCC(c2ccc(C)s2)N2CCOCC2)cn1` (stereo not drawn): the INHIBITION is given as 10.46%.

As to `CC(COCC(F)(F)F)NC(=O)c1ccc(-c2ccco2)[nH]c1=O` (stereo not drawn), the INHIBITION stood at 69.67%.
